Screening data as filed in PubChem BioAssay.
H9c2 protect – protects H9c2 cardiomyocytes from peroxide injury | H2O2 injury protection, ATPLite, 2 h | protection from H2O2 cell death, % at 20 µM | 0.63% of 360,000 active;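 active = compounds giving at least 50% protection of heart cells from peroxide-induced death in the single-dose screen, raw or plate-pattern-corrected value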
Glyco luc inh – blocks N-linked glycosylation in D54 reporter cells; D54 ERlucT glycosylation luciferase reporter, 24 h; percent of 100 nM tunicamycin response; reporter increase, % at 12.5 µM; 0.23% of 360,000 active; AID 588692;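 active = mean luciferase reporter signal, scaled so untreated is 0 and the glycosylation-blocking control 100, at or above a set limit in every replicate; inconclusive = mean reaches the limit but not every replicate does; inactive = mean below the limit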;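 note: luciferase carries N-glycosylation sites so blocking glycosylation raises the light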
Vif imaging – blocks HIV Vif function | 0.35% of 340,000 active | inhibition, % at 7.49 µM | HEK293T cells, Vif self-association by quenched fluorescence, imaging, 24 h; in the data active = inhibition above about 50%, passing the limit was not always enough; inconclusive = no clear call, values can overlap the other calls; inactive = below about 31%
aDG glyco up – increases alpha dystroglycan glycosylation; Pro5-aDG cells, alpha-DG glycosylation AlphaScreen (IIH6); 0% Pro5, 100% B10-LARGE cell signal; activation, % at 10 µM; 0.22% of 360,000 active;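 active = activation of at least 8% versus controls, or a plate z-score of at least 8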;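 note: Pro5 are CHO cells carrying HIG-tagged alpha-DG that lacks glycosylation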
ARNT TACC3 PPI – disrupts binding between human ARNT and TACC3; Q9Y6A5; AlphaScreen His-ARNT PAS-B/GST-TACC3 binding, luminescence; TACC3 fragment carries E629A point mutation; inhibition, % at 9.99 µM; 0.66% of 390,000 active;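 active = mean inhibition of replicates at least 50% and at least half of replicates each reaching 50%; inconclusive = half or more replicates reach 50% but mean below 50%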
Of the large screens only hits and unclear results are named; the others gave an inactive call. Sampled rows, rich in hits. Any-hit rate of the full collection: about 1.7%.

CN(C)c1ccc(N/C=C/C(=O)C(C)(C)C)cc1	ARNT TACC3 PPI 27 (no result: Vif imaging)
Cc1ccc2nc(Cl)c(/C=N/Nc3nc(C)cc(C)n3)c(=O)n2c1	ARNT TACC3 PPI 46
CCOc1ccc2ccccc2c1/C=N/NC(=O)c1cc(C)[nH]n1	none
COc1cc(C(=O)OCCc2cc3ccccc3c(=O)o2)cc(OC)c1OC	Glyco luc inh 27 (no result: Vif imaging)
COc1cccc(/C=N/NC(=O)C(=O)NCc2ccco2)c1OC	none
C[C@H](CO)N1C[C@H](C)[C@H](CN(C)S(=O)(=O)c2cn(C)cn2)Oc2ccc(NC(=O)Nc3ccc(C(F)(F)F)cc3)cc2CC1=O	Glyco luc inh 60
COC(=O)c1ccc(C2/C(=C(\O)c3cccc(OC)c3)C(=O)C(=O)N2CCCN2CCOCC2)cc1 (stereo not given)	none
C=C(C)Cn1c(SCC)nc2ccccc2c1=O	none
Cc1c(OCC(=O)NCCN2CCOCC2)ccc2c1oc(=O)c1ccccc12	H9c2 protect 60.8
CC(C)NC(=O)N(C)C[C@H]1Oc2cc(C#C[C@@H](C)O)ccc2S(=O)(=O)N([C@@H](C)CO)C[C@H]1C	none (no result: H9c2 protect, Glyco luc inh, Vif imaging, aDG glyco up)
CC1CC(C)(C)NC(=S)N1CCC(=O)Nc1ccc2c(c1)OCCO2 (stereo not given)	H9c2 protect 69
COc1ccc(C(=O)CSc2nnc(-c3cc(C)on3)o2)cc1	none
Cc1cc(C)nc(Nc2ccc(C(=O)O)cc2)n1	Vif imaging 58
CCNC(=O)C[C@@H]1CC[C@H]2[C@@H](COc3ccc(NC(=O)c4cccs4)cc3C(=O)N2C)O1	none (no result: H9c2 protect, Glyco luc inh, Vif imaging, aDG glyco up)
CCCC1(C2CCCC2)NC(=O)NC1=O (stereo not given)	Vif imaging 97
O=C(N/N=C/c1sc(N2CCOCC2)nc1-c1ccccc1)c1cccc(S(=O)(=O)N2CCOCC2)c1	H9c2 protect 54
COc1cc(C(=O)N/N=C/c2ccc3c(c2)c2ccccc2n3C)ccc1O	Glyco luc inh 34
CN(C)C(N)=NCCC[C@H](N)C(=O)O	ARNT TACC3 PPI active
CN(C)c1ccc(/C=C/C(=O)c2ccc3c(c2)OCO3)cc1	Vif imaging active
Cc1ccc(OCCn2c(NC(=O)c3ccco3)nc3ccccc32)cc1	none
COc1cccc(-c2nc(N3CCN(C)CC3)c3ccccc3n2)c1O	H9c2 protect 51, Glyco luc inh 129
C=CCn1c(SCC(=O)c2ccc(O)c(O)c2)nnc1-c1ccc(OC)cc1	none (no result: Vif imaging)
O=C(Cn1c(=O)oc2cc(S(=O)(=O)N3CCCC3)ccc21)N1CCc2ccccc2C1	none
O=S(=O)(Nc1cccc2cccnc12)c1ccccc1	none
CCCNC(=O)c1ccc2c(=O)c(O)c(-c3ccc(OC)cc3)[nH]c2c1	none
C[C@@H]1CN([C@@H](C)CO)C(=O)c2cc(NC(=O)Nc3cccc4ccccc34)ccc2O[C@@H]1CN(C)CC1CCCCC1	none (no result: H9c2 protect, Glyco luc inh, Vif imaging, aDG glyco up)
CC(C)NC(=O)C(c1ccc(F)cc1)N(C(=O)CCC(=O)Nc1ccccn1)c1cccc(F)c1 (stereo not given)	Vif imaging 74 (no result: ARNT TACC3 PPI)
O=C(NCCCn1ccnc1)C(=O)NCC(c1cccnc1)N1CCN(c2ccccc2)CC1 (stereo not given)	Vif imaging 53.7
Oc1ccc(-c2nc3ccc4ccccc4c3c3c2CCC3)cc1O	H9c2 protect 88.0
Cc1ccc2c(COC(=O)CNC(=O)c3ccccc3)cc(=O)oc2c1	none
COc1ccc(C2=CC(=O)CC(c3ccc(OC)cc3)C2)cc1 (stereo not given)	none
C[C@H]1CN([C@@H](C)CO)C(=O)c2cccc(NC(=O)C3CCCCC3)c2O[C@@H]1CN(C)Cc1ccncc1	none (no result: H9c2 protect, Glyco luc inh, Vif imaging, aDG glyco up)
Cc1noc(C)c1COc1ccc(C(=O)NNC(=O)c2ccccc2)cc1	none
O=C(CSc1ccc2nnc(-c3ccccn3)n2n1)N1CCN(c2ccccc2)CC1	ARNT TACC3 PPI 66.5
C[C@H]1CN([C@@H](C)CO)C(=O)c2ccccc2-c2ccccc2CO[C@H]1CN(C)Cc1cccc(C(=O)O)c1	none (no result: H9c2 protect, Glyco luc inh, Vif imaging, aDG glyco up)
O=C(N/N=C\C=C\c1ccc([N+](=O)[O-])o1)c1cccs1	Glyco luc inh 41
CCC(C)C(=O)Nn1c(C2CC2)nc2cc(OC)c(OC)cc2c1=O (stereo not given)	Vif imaging 125
COc1ccc(-c2cc(NC=O)c3ncc(-c4ccc(C(C)=O)cc4)n3c2)cn1	H9c2 protect 63.5 (no result: Vif imaging, ARNT TACC3 PPI)
O=C(CSc1nnc(-c2ccncc2)s1)Nc1ccc(Cl)c(C(=O)O)c1	Vif imaging 54.1
COc1cccc(-c2cnc3c(NC=O)cc(-c4cc(OC)c(OC)c(OC)c4)cn23)c1	H9c2 protect 71.3 (no result: Vif imaging, ARNT TACC3 PPI)
COc1cccc(CNC(=O)C[C@H]2CC[C@H](NC(C)=O)[C@@H](CO)O2)c1	none (no result: H9c2 protect, Glyco luc inh, Vif imaging, aDG glyco up)
Cc1ccc(-c2nn3c(C)nnc3c3ccccc23)cc1S(=O)(=O)N(C)CCO	Glyco luc inh 27
COC(=O)c1cccc(/C=N/NC(N)=S)c1O	ARNT TACC3 PPI 67
O=C(Nc1ncccc1O)c1ccc(NS(=O)(=O)c2ccc3[nH]c(=O)[nH]c3c2)cc1	none (no result: ARNT TACC3 PPI)
COc1cccc(/C=N/Nc2ncnc(Cl)c2N)c1O	ARNT TACC3 PPI 59
COc1ccc(NC(=O)CSc2nnc(C)c(=O)n2N)cc1	none
COc1cc(/C=N/NC(=O)c2cc[n+]([O-])cc2)ccc1O	Vif imaging inconclusive, ARNT TACC3 PPI 77
CCN(CC)c1ccc2cc(-c3nnc(-c4ccccc4)o3)c(=O)oc2c1	Vif imaging 178.7
Cc1cc(-c2nnc(SCC(=O)c3ccc(Cl)cc3)o2)no1	Vif imaging 91.5
COc1cc(C(=O)OCCCc2cc3ccccc3c(=O)o2)cc(OC)c1OC	none
COc1ccc(NC(=O)N(C)C[C@H]2Oc3c(NC(=O)Nc4ccc(C(F)(F)F)cc4)cccc3C(=O)N([C@H](C)CO)C[C@@H]2C)cc1	H9c2 protect 59
CCOc1cc(NC(=O)C2CC2)c(OCC)cc1NC(=O)c1ccccn1	H9c2 protect 52.7
Cc1nnc(SCC(=O)N/N=C/c2cn(-c3ccccc3)nc2-c2ccccc2)n1-c1ccccc1	H9c2 protect 54
CCC(=O)N(C)C[C@@H]1Oc2ncc(C#CC3(O)CCCC3)cc2C(=O)N([C@@H](C)CO)C[C@H]1C	none (no result: H9c2 protect, Glyco luc inh, Vif imaging, aDG glyco up)
CCN1CC=C2C(C#N)=C(N)C(C#N)(C#N)[C@H](c3cccc(OC)c3OC)[C@H]2C1	none
CC(=O)Nc1ccc(NC(=O)c2ccc(OCc3c(C)noc3C)cc2)cc1	Vif imaging 60
